From PubChem BioAssay AID881 (National Center for Advancing Translational Sciences (NCATS), 2007) come the findings set out here.

Several values for one entry are separate records, joined by “and”; a condition that tells them apart may be missing. Equal values may be shown once. In all, about 110,000 compounds went through this assay and about 610 (0.55%) were called active. Where a call stands in place of a potency, no number is given. Not shown: some 3% with an inconclusive outcome. This excerpt belongs to a sample that is enriched for actives. A number with no mark means an inactive call. Calls follow the shape of the dose curve; as a rule, active = well fitted inhibition curve with a large enough effect; inconclusive = small, poorly fitted or top-dose-only effect; inactive = no such curve, though single readings can be large or run the other way.
Potency is read from the fitted curve at half-maximal effect.

Sequence of Polyunsaturated fatty acid lipoxygenase ALOX15B (Homo sapiens) (O15296 whole entry, looked up): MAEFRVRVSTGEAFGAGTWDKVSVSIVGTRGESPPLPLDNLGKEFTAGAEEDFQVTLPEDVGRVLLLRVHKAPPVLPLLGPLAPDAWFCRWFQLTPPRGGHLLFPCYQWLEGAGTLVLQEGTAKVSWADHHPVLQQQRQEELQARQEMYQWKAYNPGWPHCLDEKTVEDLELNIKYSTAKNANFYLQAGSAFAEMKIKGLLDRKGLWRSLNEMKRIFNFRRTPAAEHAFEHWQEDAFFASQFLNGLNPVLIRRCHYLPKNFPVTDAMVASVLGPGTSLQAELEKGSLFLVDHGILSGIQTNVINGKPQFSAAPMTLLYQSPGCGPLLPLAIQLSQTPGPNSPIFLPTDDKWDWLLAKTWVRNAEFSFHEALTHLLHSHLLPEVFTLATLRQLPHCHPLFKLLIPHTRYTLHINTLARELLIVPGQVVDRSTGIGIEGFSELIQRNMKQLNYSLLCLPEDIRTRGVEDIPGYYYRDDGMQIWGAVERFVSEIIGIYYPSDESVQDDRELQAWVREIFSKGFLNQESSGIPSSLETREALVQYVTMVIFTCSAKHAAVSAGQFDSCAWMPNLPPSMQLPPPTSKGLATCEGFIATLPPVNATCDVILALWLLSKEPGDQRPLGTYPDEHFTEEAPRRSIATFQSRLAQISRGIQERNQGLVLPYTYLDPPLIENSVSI

The test concerns the target Polyunsaturated fatty acid lipoxygenase ALOX15B (Homo sapiens) (UniProt O15296). Put plainly: qHTS Assay for Inhibitors of 15-hLO-2 (15-human lipoxygenase 2). Also: nearly all actives have a fitted effect of over 60% in size. As to conditions: purified 15hLO-2, xylenol orange hydroperoxide absorbance; series mostly up to 57.1 µM. An excerpt: Assay Overview: NIH Molecular Libraries Screening Centers Network [MLSCN] NIH Chemical Genomics Center [NCGC] MLSCN Grant: MH081283-01A1 PI Name: Holman, T.R., University of California, Santa Cruz Human lipoxygenase 15hLO-2 is a member of the closely related lipoxygenase family of enzymes which catalyze the site-specific oxidation of arachidonic acid to various hormone precursor molecules and as such is a candidate for drug development in a variety of disease areas, such as cancer and inflammation. Inhibition of 15hLO-2 activity was screened by utilizing arachidonic acid as a substrate. The extent of hydroperoxide product formation was measured by a secondary chromogenic reaction in which xylenol orange (XO, Sigma-Aldrich, cat. number 39,818-7) reacts with the ferric ions produced from the reaction between the hydroperoxide and ferrous ions. The Fe(III)-XO complex is characterized with red-shifted absorbance at 560 nm. A purified preparation of human 15hLO-2 was supplied by Professor Ted Holman, University of California, Santa Cruz.
Assay Protocol: Buffer: 25 mM Hepes pH 7.5, 0.01% Triton X-100. Reagents/Controls: Buffer in columns 3 and 4 as negative control (no enzyme). Substrate solution: 45 uM arachidonic acid (Sigma-Aldrich, St. Louis, MO) final concentration dispensed throughout the plate. Enzyme: 50 nM 15hLO-2 final concentration in columns 1, 2, 5-48. Column 1 is neutral (100% activity). Column 2 contained pin-transferred titration of NDGA (nordihidroguaiaretic acid, Sigma-Aldrich, N 5023, top concentration 10 mM in DMSO, then 1:2 dilution in duplicate). (Dilution factor: 23 nL into 4 uL.) Chromogenic detection reagent (divalent iron/xylenol orange, Fe-XO): 200 uM xylenol orange plus 300 uM ferrous ammonium sulfate prepared freshly in 50 mM sulfuric acid. Assay Steps: Three uL of enzyme were dispensed to 1536-well Greiner black clear bottom plates. Compounds and controls (23 nL) were transferred via Kalypsys PinTool. The plates were incubated for 15 min at room temperature, and then 1 uL of substrate solution was added to start the reaction. After room temperature incubation for 90 minutes, 4 uL of Fe-XO solution was added to each well followed by a short spin (1000 rpm, 15 sec) and the plates were then incubated for 30 min. The absorbance at 405 and 573 nm were measured using ViewLux (Perkin-Elmer) High-throughput CCD imager and absorbance protocol settings. The 573-to-405 absorbance ratio was used to compute reaction progress.
(In qHTS, concentration-response curves come from the screen itself.)
On to `CCOC(=O)Cn1c(-c2cccnc2Cl)nc2ccccc21`, for which the activity change, negative = inhibition result is “inactive”.

For the molecule `CCOC(=O)c1c(NC(=O)CCl)sc(C(=O)N(CC)CC)c1C`, the activity change, negative = inhibition result is “inactive”.

As for `CC1=C(C/C=C(\C)CCCC(C)CCCC(C)CCCC(C)C)C(=O)c2ccccc2C1=O` (stereo not given), the activity change, negative = inhibition was -19.6% [at 0.0915 µM].

As to `CCOCCCNC(=O)C(NC(=O)c1ccc(=O)[nH]c1)c1ccc(C)cc1` (stereo not given), the activity change, negative = inhibition entry was “inactive”.

Turning to `COc1ccccc1NC(=O)[C@H](COCc1ccccc1)NC(=O)OC(C)(C)C`, the activity change, negative = inhibition result is “inactive”.

With `COc1cc(/C=N/O)cc(Br)c1OS(=O)(=O)c1ccc(C)cc1`, the activity change, negative = inhibition entry was “inactive”.

Consider `CC(C)C(=O)OCC(=O)Nc1ccc2c(c1)CCC2`, for which the activity change, negative = inhibition result is “inactive”.

`O=C(NCc1ccco1)C1CCCN(S(=O)(=O)c2ccccc2)C1` (stereo not given): the activity change, negative = inhibition entry is “inactive”.

With `Cc1cccc(N2C(=O)c3cccnc3C2=O)c1`, the activity change, negative = inhibition entry is “inactive”.

As to `O=C1OCCN1C(=O)[C@H]1[C@H](c2ccc(Cl)cc2)C(c2cccc(Cl)c2)=NN1c1ccc(Br)cc1`, the activity change, negative = inhibition is 4.34% [at 0.0915 µM].

In the case of `S=C(NCc1ccc(Cl)cc1)NC12CC3CC(CC(C3)C1)C2`, the Potency is 15.8 µM (active).

As to `COc1ccc(C(=O)CN(C(=O)c2ccc(Cl)cc2)N2C(=O)c3ccccc3C2=O)cc1`, the activity change, negative = inhibition result was “inactive”.

Consider `Cc1ccc(C(=O)OC2=CC(=O)CC(C)(C)C2)cc1`, for which the activity change, negative = inhibition is -18% [at 11.4 µM].

As to `Cc1ccccc1-c1ccc(C(=O)O)s1`, the activity change, negative = inhibition was -3.34% [at 0.0915 µM].

As for `COc1ccc(Nc2ncnc3ccc(OC)cc23)cc1`, the activity change, negative = inhibition was 12% [at 0.0915 µM].

For `O=C(O)CSCc1ccc(C(=O)O)o1`, the activity change, negative = inhibition result was “inactive”.

For the molecule `O=C(NCc1ccco1)C1(c2ccc(Cl)cc2)CCCC1`, the activity change, negative = inhibition entry is “inactive”.

Regarding `Cc1nc2ccccc2c(=O)n1CCCn1ccnc1`, the activity change, negative = inhibition was 9.49% [at 11.4 µM].

On to `Cc1nnc(SCC(=O)NC(=O)NC2CCCC2)n1N`, for which the activity change, negative = inhibition result was “inactive”.

For the molecule `S=C(NCc1cccs1)Nc1ccc(Cl)cc1`, the activity change, negative = inhibition result is “inactive”.

As to `O=C(Nc1cc(C(F)(F)F)ccc1Cl)c1cc2nc3c(c(C(F)(F)F)n2n1)CCCC3`, the activity change, negative = inhibition result is “inactive”.

Take `O=C1Nc2ccccc2C12Nc1ccccc1S2` (stereo not given): the Potency was 7.94 µM (active).

In the case of `COc1ccc(-c2nnc(SC(C)C#N)o2)cc1` (stereo not given), the activity change, negative = inhibition entry is “inactive”.

With `Cc1c(O)c(Br)c(C)c(O)c1Br` (tested in a mixture with another compound), the Potency is 2 µM (active).

As for `O=C(Nc1ccc(Sc2ccc(Br)cc2)cc1)c1ccco1`, the activity change, negative = inhibition entry was “inactive”.

For `Cc1ccc(F)c(NC(=O)CCc2ccccc2)c1`, the activity change, negative = inhibition result was “inactive”.

For `CCN1C(=O)/C(=C\N2CCN(c3ccccc3)CC2)SC1=S`, the activity change, negative = inhibition result was “inactive”.

In the case of `O=c1[nH]c(-c2ccccc2)c(-c2ccccc2)[nH]1`, the activity change, negative = inhibition entry was “inactive”.

For `COc1ccc(CN2CN(C(C)C)CSC2=S)cc1`, the Potency was 5.01 µM (active).

With `O=C(Nc1ccccc1)c1ccccc1NC(=O)C(F)(F)F`, the activity change, negative = inhibition result is “inactive”.

For the molecule `CC(C)c1ccc(N2CCN(C(=O)c3ccccc3NC(=O)/C=C(\C(=O)O)c3ccccc3)CC2)cc1`, the activity change, negative = inhibition entry is “inactive”.

`CCC(C)N1C(=O)S/C(=C/c2ccc(Sc3nc4ccccc4[nH]3)o2)C1=O` (stereo not given): the activity change, negative = inhibition result is “inactive”.

With `COC(=O)C1C(=O)NCC1c1ccc(OC)cc1` (stereo not given), the activity change, negative = inhibition result was “inactive”.

In the case of `C=CCSc1nc(Cc2ccc(Cl)cc2)nc2ccccc12`, the activity change, negative = inhibition entry was “inactive”.

In the case of `Cc1cc2cc(CNC(=O)c3cccs3)ccc2[nH]1`, the activity change, negative = inhibition result was “inactive”.

As for `CC(=O)CC(c1ccccc1)C1C(=O)Oc2ccccc2C1=O` (stereo not given), the activity change, negative = inhibition was 12.2% [at 0.0915 µM].

As to `CC(=O)N1CCN(c2ccc(NCc3ccc(C(C)C)cc3)cc2)CC1`, the Potency was 12.6 µM (active).

On to `O=C1OCCN1C(=O)[C@H]1[C@H](c2ccc(F)cc2)C(c2ccccc2)=NN1c1ccc(Br)cc1`, for which the activity change, negative = inhibition was -15.7% [at 0.0915 µM].

On to `Cc1cccc(-n2ncc(C#N)c2-n2cccc2)c1`, for which the activity change, negative = inhibition result is “inactive”.

In the case of `O=C(O)CCC(=O)O`, the activity change, negative = inhibition is 15.2% [at 0.0915 µM].

As to `O=S(=O)(c1ccc(Br)cc1)c1nc(-c2ccccc2)oc1NCc1cccnc1`, the activity change, negative = inhibition entry was “inactive”.

Regarding `CC(C)Nc1ncnc2c1nnn2Cc1ccccc1`, the activity change, negative = inhibition entry was “inactive”.

For `COc1ccc(SCc2noc(C(=O)NCC3CCCO3)c2C(=O)O)cc1` (stereo not given), the activity change, negative = inhibition entry was “inactive”.

Turning to `COc1ccc(Nc2cc(=O)oc3ccccc23)cc1`, the activity change, negative = inhibition result was “inactive”.

Turning to `CCOC(=O)c1cnc(SC)nc1Sc1ccc(Cl)cc1Cl`, the activity change, negative = inhibition entry was “inactive”.

As to `Cc1ccc(-c2csc(NC(=O)Cc3cccs3)n2)cc1C`, the activity change, negative = inhibition entry is “inactive”.

For the molecule `CC1CCc2c(c3ccccc3[nH]c2=O)O1` (stereo not given), the activity change, negative = inhibition result is “inactive”.

In the case of `CCCCCCSc1nsc(N)n1`, the activity change, negative = inhibition result was “inactive”.

Consider `CC[C@@H]1Cc2cc(O)ccc2C2=C1c1ccc(O)cc1C[C@H]2CC`, for which the Potency was 7.94 µM (active) and 3.55 µM (active).

Regarding `CCCNC(=S)NC1CC2CCCC(C1)N2CC(C)C` (stereo not given), the activity change, negative = inhibition entry was “inactive”.
